Data reported in PubChem BioAssay AID1508600 (Functional Genomics Laboratory (NCATS/FGL), 2020).
In all, about 53,000 sequences went through this assay and about 3,700 (7%) were called active.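 Rule for the calls: active = gene knockdowns whose robust z-score for IL-1 alpha signal is at least 2 or at most -2, so actives lie on both sides; inactive = the rest.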 Only a selection was taken, and actives are over-represented in it overall.

Experiment: Components of the Cytosolic LPS Sensing Pathway: Gene Identification via Genome-wide siRNA Screen;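 note: robust z of the log signal after scaling to non-targeting control siRNA wells of the plate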
Details: RAW264.7 macrophages, IL-1a HTRF, actives lie on both sides, screened at 100 nM (by protocol), cells primed 5 h with Pam3CSK4 first
In short: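 Mouse macrophage line RAW264.7 is transfected with siRNA (100 nM final), grown 48h, primed with TLR ligand Pam3CSK4 5 h and given intracellular LipidA 24 h. IL-1a in supernatant is read by HTRF and viability by luminescence.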

z-score, active:
GCAUUUAGAAGAAUCCGCCTT against Hao2 2.01, GGCUGGUGGAUAAUGAUUGTT against Tmem50b 2.18, GCUGGUGUCUUAUGGCCUATT against 9130008F23Rik -2.02, CCUAGGUGUCACCAUGAACTT against Ssx9 2.02, GCUUUACCUGCUCAGAAGCTT against Olfr520 -2.26, CGGGCUCUUGUAGAUUUCATT against Ccdc86 3.22, GGAAUCCUCGGCAGAUAAATT against Rpl24 2.31, GGUGUUGUAAAAUUCCUCATT against Ncoa7 -2.08, GGAACAAGUACAUACUUAUTT against Frs2 2.09, GCCUUUACUGGAUUCAUUGTT against Acadm 2.53, CGAUCUUCCAAACCCUCUUTT against Dhh 2.54, GGAGCUAACUGUCAAUGGATT against Usp17la 2.8

z-score, inactive:
GGUACAUUGGCAUUGUGAATT against Hnrnpf 0.525, GGUUGAUCGUGUCAUGUAGTT against Poc1b 0.0595, GGUGACAUUUGAAAAUGUCTT against Slc25a12 0.411, GCAUGAUUACCAGAACCACTT against Fcgr2b 0.225, GGCAGACGGUAAUAAACAUTT against Ralgapb -1.08, GCGUAUUACACCCUUGGAATT against Terf1 -0.462, CAUGAUAGCGAUAGCAAUCTT against Olfr507 0.0127, GGCUUAGUAUGUUGUAUUCTT against Fam241b 0.189, CGUGUUGUACUACGUAUAUTT against Abtb1 -0.172, GCCUUGAACUAUGCAUAGATT against Eno2 1.7, GGCCUGACUUUUUGUCUUATT against Klhl15 1.09, GCCUGCUUUGGAAAAAUCATT against Akr1c12 0.209, GGUUAAGUCCCUAGGACAUTT against Blzf1 0.998, CCUUAAACAGCUUUUCAGATT against Dync2h1 0.472, GGUUUCUGGAAGAAACUGGTT against Polr1a -0.927, GGAAUUCUACCUGAAAAUCTT against Arel1 0.122, GCAGAUCACCUUUUGUUUATT against Gdap2 0.767, GGAGAUCCAGUUUUUUAACTT against Ndst1 0.566, GCCUACAUUCACUCACUCCTT against Olfr1061 -0.016, GGAAGAAAAGACUUAUCGUTT against Jkamp -0.663, GGUGGCAGACAUUUCAACATT against Ifi27 1.54, GCAAAGUUCACCUAAUUGGTT against Lipc -1.03, GGGAAUGAAAAGUCAAAAGTT against Stard7 -0.047, CCUUGUAAGUGAGAUCCGATT against Olfr118 1.38, CCAAUAUGCUCAGUAUUACTT against Eya4 -1.36, CCAUUUGAUGACAGUAAUATT against Olfr178 1.03, GCUAUUAGGAAAUGAAAGATT against Ncald 0.384, GGAAUAAGGCGAGUUGGAATT against Serbp1 0.493, CCAUUCAAUGGUAACUGAATT against Olfr229 -0.382, GCUUAUGAGAUGAGUGAAUTT against Ccdc43 -0.209, CCAAAAAAGUUAGUUGUGGTT against Phf6 1.23, CCUGCGCUUCUGACUAUCUTT against Dcbld1 0.18, GGUCAACUAGCAGAAACCATT against Adgrv1 -1.84, CCCAGGGUGUCAAUCUAAATT against Cby1 -0.381, GCAACAAAAGGCCUAAUCATT against 4930550C14Rik -1.74, GUACACUCAAUCACUCUUGTT against Rexo5 0.966, GGAUUUCAAGGGAAUUUGATT against Wbp4 -0.271, GCUAUGUCAUGGUUGGAACTT against Bag6 0.597, GGACCUCCACCGUUACUACTT against Sgsh 0.367, GCUGUUUUCUUUCCAUUUCTT against Olfr981 -1.1, GGGAUUUUCAAAGUGAGAATT against Pmaip1 -0.502, CCCUCUAUCAGUUACCCUGTT against Mcpt2 0.686, GCCGCUGCACUACAAUUUGTT against Trhde 0.717, CCAUAGUUUUGGUUACCAATT against E330037G11Rik -0.213, GGUUAAAAGCCAUGUGUAATT against Pggt1b -0.151, GCGAUACCAGGGACUACAUTT against Zfp692 1.75, CCUAAAAUACUUUACCGGGTT against Bckdhb -0.025, GAGUGAGAAAGCCAGAGACTT against Acaa1a 0.188, GUGACCUCAUCCAGAAAAUTT against Vmn1r190-ps -0.613, GGCUUUUGAUGAGGUAAAATT against Plekho2 -1.12, GGAAAAUUCAUCCUUAGUATT against Wdr61 -0.086, CUUUUGUAAAGCCUUCCACTT against Zfp708 -0.259, GGGAAAAUCCACUUUUAAGTT against Hs2st1 -0.0469, GCAUUAGGAAUUCAAUUAGTT against Adamts1 0.813, GGAGACCUGUGACUCCUUATT against 4932415M13Rik 1.9, UGAAGGCAAAUCACUCUUUTT against Olfr181 -0.042, GGCCUACCUUACCCUAAGATT against Adam32 0.513
